# From PubChem BioAssay (NCATS)
# Results filed as inconclusive are left out. Where a call stands in place of a potency, no number is given. Active and inactive are the calls of the source. Calls come from the whole dose curve; as a rule, active = well fitted curve in the direction sought with a large enough effect; inconclusive = small, poorly fitted or top-dose-only effect, or another doubt; inactive = no such curve, though single readings can be large; an effect the other way counts as inactive or inconclusive.
# Experiments:
# [1] = target: Aldehyde dehydrogenase, mitochondrial (Homo sapiens) (UniProt P05091); assay: qHTS for Inhibitors of the Aldehyde Dehydrogenase Family (ALDH2) Primary screen (AID 2061308); note: nearly all actives have a fitted effect of over 55% in size
# [2] = target: Retinaldehyde dehydrogenase 3 (Homo sapiens) (UniProt P47895); assay: qHTS for Inhibitors of the Aldehyde Dehydrogenase Family (ALDH1A3) Primary screen (AID 2061315)
SMILES,Potency [1],Potency [2]
C=CCNc1oc(-c2ccc(F)cc2)nc1C#N,inactive,inactive
Cc1c(P(=S)(c2ccccc2)c2ccccc2)c2ccccc2n1CCCc1ccccc1,inactive,inactive
Cc1ccc(S(=O)(=O)Nc2cnccc2C(=O)Nc2ccc(-n3cncn3)cc2)cc1,inactive,inactive
Fc1cc(Cl)cc(-c2ccc(CNc3nc(-c4ccccc4C(F)(F)F)nc4ccccc34)cc2)c1,inactive,inactive
COc1ccc(S(=O)(=O)N2CCN(S(=O)(=O)c3c(F)cccc3F)CC2)cc1,inactive,inactive
Cc1cccc(Cn2ncc3c4sc(C)cc4n(C)c3c2=O)c1,inactive,inactive
CN1CCN(Cc2cc(COCc3ccccc3)c3cccnc3c2O)CC1,inactive,inactive
Nc1ncnc2c1C(c1ccccc1)c1c(ccc3ccccc13)O2 (stereo not drawn),inactive,inactive
c1ccc2sc(-c3csc4c3CCNC4)nc2c1,inactive,inactive
O=C(Nc1ccc(S(=O)(=O)Nc2nccs2)cc1)c1ccc2ccccc2c1,inactive,inactive
CC[C@@H]1C(=O)O[C@]23C=C[C@@H]4C(C(=O)OC)=CO[C@H](O[C@@H]12)[C@@H]43,inactive,inactive
O=C(O)c1ccc(O)c2ncc(N3CCC(N4CCOCC4)C3)cc12 (stereo not drawn),inactive,inactive
CC(=O)c1ccc(-c2csc3ncnc(Sc4nnnn4C)c23)cc1,inactive,inactive
CCOc1ccc(CCNC(=O)Cc2ccccc2)cc1OCC,inactive,inactive
Cc1ccc(C(=O)Nc2nnc(-c3ccco3)o2)cc1,inactive,inactive
COc1ccc(OC)c(-c2nnc3n2N=C(c2ccc(OC)c(OC4CCCC4)c2)CS3)c1,inactive,inactive
O=[S+]([O-])(Nc1ccccc1F)c1cccc(NC/C=C/c2ccccc2)c1,inactive,inactive
O=C1C2=C(CN1c1ccccc1)NC(Nc1nc3ccccc3o1)=NC2c1ccccc1Cl (stereo not drawn),inactive,inactive
C/C1=C\CC(C)(C)/C=C/C/C(C(=O)O)=C/CC1,inactive,inactive
CC(=O)O[C@@]12CO[C@@H]1C[C@H](O)[C@@]1(C)C(=O)[C@H](O)C3=C(C)[C@@H](OC(=O)[C@H](O)[C@@H](NC(=O)OC(C)(C)C)c4ccccc4)C[C@@](O)([C@@H](OC(=O)c4ccccc4)C12)C3(C)C (stereo partly drawn),inactive,inactive
O=C(Nc1nnc(-c2ccco2)o1)c1ccncc1,inactive,inactive

SMILES,Potency [1],Potency [2]
CC(=O)Nc1sc2c(c1C(O)c1nc3ccccc3s1)CCN(C(C)C)C2 (stereo not drawn),inactive,inactive
COc1ccc(C(F)(F)F)cc1NC(=O)C(OC(=O)CNC(=O)c1ccccc1)c1ccccc1 (stereo not drawn),inactive,inactive
O=C(/C=C/c1c(F)c(F)c(F)c(F)c1F)Nc1cccc([S+](=O)([O-])Nc2ccccc2F)c1,inactive,inactive
Cc1cccc(CNc2nc(-c3ccccc3C(C)C)ncc2C)c1,inactive,inactive
O=C1CC(c2ccccc2)CC2=C1C1(CCCCC1)N=C(Nc1nc3ccccc3o1)N2 (stereo not drawn),inactive,inactive
Cn1cnc(CN=C2NC3=C(C(=O)CCC3)C(c3[nH]ncc3Cl)N2)c1 (stereo not drawn),inactive,inactive
CCN(CC)C(=O)COC(=O)c1ccc(S(C)(=O)=O)c([N+](=O)[O-])c1,inactive,inactive
CCOC(=O)C1CCN(C(=O)C(C)(C)NC(=O)Nc2cccc(C(=O)OC)c2)CC1,inactive,inactive
CC12CCC3C1C(c1c(cc(O)c(C(=O)c4ccccc4)c1O)O2)C3(C)C (stereo not drawn),inactive,inactive
O=C(Nc1nnc(COc2ccc(Cl)cc2)s1)c1cccs1,inactive,inactive
COc1ccc(N2C[C@]34C=C[C@H](O3)C(C(=O)O)C4C2=O)cc1OC (stereo partly drawn),inactive,inactive
COc1ccc(C2c3c(nc(CCCc4ccccc4)[nH]c3=O)Oc3ccc4ccccc4c32)cc1OC (stereo not drawn),inactive,inactive
COc1cccc(Nc2nn3c(=O)c4ccccc4nc3s2)c1,inactive,inactive
Cc1ccc(S(=O)(=O)Nc2cccc(C(=O)Nc3nc(-c4ccccc4)cs3)c2Cl)cc1,inactive,inactive
CC(C)(C)OC(=O)Cc1nnc(C(C(=O)OCc2ccccc2)c2ccccc2)s1 (stereo not drawn),inactive,inactive
COC(=O)C1=CO[C@@H](O[C@@H]2O[C@H](CO)[C@@H](O)[C@H](O)[C@H]2O)C2C1C(=O)C[C@H]2C (stereo partly drawn),inactive,inactive
Cc1cc2c(s1)c1cnn(Cc3ccc(C#N)cc3)c(=O)c1n2C,inactive,inactive
Cc1cccc(-n2cnc3cc(C(=O)N4CCCC4)ccc32)c1,inactive,inactive
O=[S+]([O-])(c1ccc2c(c1)OCCO2)N1CCN([S+](=O)([O-])c2cc(Cl)ccc2F)CC1,inactive,inactive
CCOc1ccc(CCN(C)C(=O)c2cc3sccc3n2Cc2ccccc2)cc1OCC,inactive,inactive
Cc1cc(NS(=O)(=O)c2ccc(NC(=O)Cc3ccc(Cl)c(Cl)c3)cc2)on1,inactive,inactive

SMILES,Potency [1],Potency [2]
Cc1cnc(-c2ccccc2C2COC2)nc1NCc1ccc(-c2cccnc2)cc1,inactive,inactive
Cc1ccc(S(=O)(=O)Nc2ccccc2N2CCCCC2)s1,inactive,inactive
COc1ccc(Nc2nc(-c3ccncc3)nc3ccccc23)cc1F,inactive,inactive
Cn1c2cc(B(O)O)sc2c2cnn(Cc3c(F)cccc3F)c(=O)c21,inactive,inactive
C[C@@H]1CC[C@]2(C)C(C[C@@H](O)[C@H](O)[C@]23CO3)[C@@]1(C)CCc1ccoc1 (stereo partly drawn),inactive,inactive
Cc1nc2ccccn2c1C(O)(c1ccccc1)c1ccccc1,inactive,inactive
COc1cccc(-c2ccc(=O)n(CC(=O)NCCc3ccccc3)n2)c1,inactive,inactive
O=C(c1ccc2c(c1)ncn2-c1cccc(C(F)(F)F)c1)N1CCCCC1,inactive,inactive
Cc1ccnc(NC(=S)NC2CN(c3cccc(C(F)(F)F)c3)C2)c1,inactive,inactive
Cc1ccsc1CNc1ncnc2ccc(-c3ccc4c(c3)OCO4)cc12,inactive,inactive
CC(C)(C)OC(=O)NCC(=O)NNC(=O)c1nc2ccccc2[nH]1,inactive,inactive
COC(=O)c1ccc2nc(NC3=NC(c4[nH]ncc4Cl)C4=C(CCCC4=O)N3)oc2c1 (stereo not drawn),inactive,inactive
CC(=O)NC(c1cc(F)c2cccnc2c1O)C1CC1 (stereo not drawn),inactive,inactive
CC(=O)c1ccc(N2CCN(S(=O)(=O)c3ccc4c(c3)OCC(=O)N4)CC2)cc1,inactive,inactive
O=C1CCCC2=C1C(c1[nH]ncc1Cl)N=C(Nc1nc3cc(Br)ccc3o1)N2 (stereo not drawn),inactive,inactive
Cc1cc(C)nc(NC(=S)N2CCN(Cc3c(F)cccc3Cl)CC2)c1,inactive,inactive
COc1ccc2oc(NC3=NC(c4[nH]ncc4Cl)C4=C(CCCC4=O)N3)nc2c1 (stereo not drawn),inactive,inactive
Cc1cc(C)nc(NC(=S)N2CCN(c3ncnc4ccccc34)CC2)c1,inactive,inactive
Cc1c(P(=S)(c2ccccc2)c2ccccc2)c2ccccc2n1CCc1ccccc1,inactive,inactive
Cc1cc(NS(=O)(=O)c2ccc(NC(=O)c3ccc(Cl)c(Cl)c3)cc2)no1,inactive,inactive
Fc1cc(Nc2nc(-c3ccncc3)nc3ccccc23)ccc1-c1cc(F)c(F)c(F)c1,inactive,inactive

SMILES,Potency [1],Potency [2]
FC(F)(F)c1cccc(-c2nc(NCc3ccc(-c4ccnc(C(F)(F)F)c4)cc3)c3ccccc3n2)c1,inactive,inactive
O=c1[nH]c2ccc(S(=O)(=O)N3CCN(S(=O)(=O)c4ccc5c(c4)OCCO5)CC3)cc2[nH]c1=O,inactive,inactive
COc1ccnc(NC(=S)N2CCN(c3cc(C(F)(F)F)cc(C(F)(F)F)c3)CC2)c1,inactive,inactive
COc1cc(O)c(C(CC(=O)N2CCCC(C(F)(F)F)C2)c2ccc3c(c2)OCO3)c(OC)c1 (stereo not drawn),inactive,inactive
COc1cccc(-c2nnc3n2N=C(c2c(OC)cccc2OC)CS3)c1,inactive,inactive
O=C(OCC#CCSc1nnc(-c2cccc(F)c2)o1)c1ccc(F)cc1,inactive,inactive
Cc1ccc(-c2cc(C(=O)N(C)c3ccccc3)c3ccccc3n2)cc1C,inactive,inactive
COC(=O)c1ccc2c(c1)S(=O)(=O)NC2=O,inactive,inactive
COc1ccc(OC)c(-c2nnc3n2N=C(c2ccc(OC)c(OC)c2)CS3)c1,inactive,inactive
CC(C)(C)OC(=O)NCC(=O)NNC(=O)C(C(=O)OCc1ccccc1)c1ccccc1 (stereo not drawn),inactive,inactive
Cc1ccc(-c2csc(N3CCC(C(N)=O)CC3)n2)cc1,inactive,inactive
CCN(CC)CCCCn1c(-c2ccccc2)nc2c(NC3CCCCC3)nc(C)nc21,inactive,inactive
COc1cccc(-c2csc(NC(=O)c3ccncc3NS(=O)(=O)c3ccc(C)cc3)n2)c1,inactive,inactive
Cc1cccc(CNc2ncnc3ccc(-c4cccnc4)cc23)c1,inactive,inactive
CC1(C)CCC(C)(C)c2cc([S+](=O)([O-])N3CCN([S+](=O)([O-])c4c(F)cccc4F)CC3)ccc21,inactive,inactive
Cc1noc(C)c1-c1ccc2ncnc(NCc3ccc(C(F)(F)F)o3)c2c1,inactive,inactive
CC(=O)c1ccc(NC(=O)c2cnn3c(C)cc(C)nc23)cc1,inactive,inactive
CCCN(CCC)C(=O)C(CCC(=O)OCCCN1CCN(CCOC(=O)Cc2c(C)n(C(=O)c3ccc(Cl)cc3)c3ccc(OC)cc23)CC1)NC(=O)c1ccccc1 (stereo not drawn),inactive,inactive
Cc1cc2c(s1)c1cnn(Cc3ccc(F)c(F)c3)c(=O)c1n2C,inactive,inactive
COc1cccc(C2c3c(ncn(-c4ccccc4C)c3=N)Oc3ccc4ccccc4c32)c1 (stereo not drawn),inactive,inactive
CC(C)CCCCC(=O)N[C@@H](CO)C(=O)N[C@@H](CC(C)C)C(=O)[C@@]1(CO)CO1,inactive,inactive
